# From PubChem BioAssay
# Only a selection was taken, and hits are over-represented in it overall.
# ROC1-CUL1 inh = human ROC1-CUL1 E3 ligase inhibition; AID 1347404; in vitro K48 di-Ub FRET, acceptor:donor ratio, 45 min; P62877+Q13616; inhibition, % at 10 µM; 140,000 compounds, 0.6% hits; in the data active means inhibition above about 25%
# Target sequence (P62877 whole entry, looked up): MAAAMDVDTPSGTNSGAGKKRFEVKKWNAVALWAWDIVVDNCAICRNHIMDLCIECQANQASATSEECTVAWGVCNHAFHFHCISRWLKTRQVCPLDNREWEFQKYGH
# Target sequence (Q13616 whole entry, looked up): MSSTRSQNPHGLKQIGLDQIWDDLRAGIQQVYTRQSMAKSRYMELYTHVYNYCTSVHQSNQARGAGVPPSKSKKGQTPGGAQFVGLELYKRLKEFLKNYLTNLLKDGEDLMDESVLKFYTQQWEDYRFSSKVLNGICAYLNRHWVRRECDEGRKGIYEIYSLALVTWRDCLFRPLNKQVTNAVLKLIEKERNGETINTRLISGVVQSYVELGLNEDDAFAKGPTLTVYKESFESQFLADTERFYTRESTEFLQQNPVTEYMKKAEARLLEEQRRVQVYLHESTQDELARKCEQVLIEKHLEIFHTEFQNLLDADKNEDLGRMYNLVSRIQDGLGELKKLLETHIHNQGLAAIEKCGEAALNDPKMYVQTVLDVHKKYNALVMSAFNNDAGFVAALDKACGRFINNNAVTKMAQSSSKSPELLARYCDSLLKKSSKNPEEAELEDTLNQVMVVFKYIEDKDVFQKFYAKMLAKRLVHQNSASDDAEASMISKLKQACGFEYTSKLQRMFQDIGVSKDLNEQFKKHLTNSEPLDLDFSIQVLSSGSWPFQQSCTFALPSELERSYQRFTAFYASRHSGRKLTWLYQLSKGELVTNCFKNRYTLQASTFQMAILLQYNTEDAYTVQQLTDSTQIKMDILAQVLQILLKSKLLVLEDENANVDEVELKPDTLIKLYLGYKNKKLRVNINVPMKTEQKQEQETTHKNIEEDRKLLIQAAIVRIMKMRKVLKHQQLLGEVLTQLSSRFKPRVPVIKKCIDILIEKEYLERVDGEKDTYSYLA
# * = called active by the depositor.
SMILES,ROC1-CUL1 inh
CCN1CC=C2C(C#N)C(=N)C(C#N)(C#N)C(c3cccc(F)c3)C2C1 (configuration not stated),46.6*
COC(=O)c1c(-c2ccc(Cl)cc2)csc1NC(=O)C(C)(C)Oc1ccc(Cl)cc1,-5.0
Cc1ccc(NC(=S)NC(=O)c2cccs2)cc1NC(=S)NC(=O)c1cccs1,5.2
CCc1csc(CNC(=O)c2ccc(N(C)Cc3ccon3)nc2)n1,-6.3
O=C1NC(=Nc2ccccc2Cl)S/C1=C\c1ccc(-c2ccc(Cl)cc2)o1,-8.4
COc1cccc(/C=C2\C(=O)Nc3ccc(Br)cc32)c1,6.5
CC(C)CCC(=O)N1CCC(C2(c3ccccn3)NC(=O)N(CCc3cccs3)C2=O)CC1 (configuration not stated),-12.9
Cc1cc(OCCOc2ccccc2/C=C2\C(=O)NN(c3ccccc3)C2=O)ccc1Cl,7.5
CC(C)(C)C1CCc2c(sc(NC(=O)c3ccco3)c2C(=O)O)C1 (configuration not stated),39.5*
COC(=O)CN1C(=O)S/C(=C/c2ccc(-c3cccc(C(=O)O)c3C)o2)C1=O,6.5
Cc1ccc(NC(=O)CSc2nnc(Cc3ccccc3)o2)cc1C,10.9
O=C(O)CCCCCN1C(=O)c2ccc3c4c(ccc(c24)C1=O)C(=O)N(CCCCCC(=O)O)C3=O,7.0
CC(=O)Oc1ccccc1NP(=O)(c1ccccc1)c1ccccc1,-6.0
CCc1nnc(NC(=O)c2cccc(I)c2)s1,-8.0
CC1=NNC(=O)C1N=Nc1c(C)n(C)n(-c2ccccc2)c1=O (configuration not stated),39.0*
COc1ccc(/C=C2/C(=O)NN(c3ccc(I)cc3)C2=O)cc1,2.0
CCc1ccc(OC)c(S(=O)(=O)Nc2ccc(C(=O)c3cccs3)cc2)c1,0.6
COc1cc(/C=C2\SC(=O)N(Cc3ccc(F)cc3)C2=O)c(Br)cc1OCC(=O)O,9.4
Cc1nnc(N/N=C/c2ccc(Br)c([N+](=O)[O-])c2)n1N,0.5
Cc1cc(OC(C)C(=O)N2CCN(c3ncccn3)CC2)cc(C)c1Cl (configuration not stated),14.4
O=C1CC2Sc3ccc(Cl)cc3N=C2N(Cc2ccccc2)N1 (configuration not stated),-1.2
CCn1c(COc2ccc3c(c2)OCO3)nnc1SCC(=O)c1ccc(F)cc1,5.3
CC(C)NS(=O)(=O)c1cccnc1Cl,-12.4
O=C(/C=C/c1ccco1)Nc1ccc2oc(-c3cccnc3)nc2c1,54.0*
O=C(O)c1ccccc1CCc1ccc(Cl)s1,-0.5
SMILES,ROC1-CUL1 inh
CCCN(C)S(=O)(=O)c1cc(C(=O)NC)ccc1C,2.7
O=C(CC1CCCC1)NC1CCCc2nc(N3CCC(CO)CC3)ncc21 (configuration not stated),2.9
O=C(O)c1cccc(N=C2C(=O)c3ccccc3C(=O)C2N2CCOCC2)c1 (configuration not stated),54.4*
Cc1c(C(=O)O)cccc1-c1ccc(/C=C2/SC(=O)N(Cc3cc4c(cc3Cl)OCO4)C2=O)o1,6.3
CCCCCCc1ccc(COc2ccc3cc(C#N)ccc3c2)cc1,-1.9
CCCc1c(C)nc(Nc2ccccc2)[nH]c1=O,5.5
COc1ccc(OC)c(C2NC(=S)N=C(C)C2C(=O)Nc2cccc(C)c2C)c1 (configuration not stated),1.5
CN1CCN(C(=O)c2nc(-c3ccccc3)n(-c3ccccc3)n2)CC1,8.9
CCC(=O)N1c2ccccc2C(C)(c2ccccc2)CC1(C)C (configuration not stated),2.6
CCc1ccc(CNc2ccc(O)cc2)cc1,-15.3
Cc1nc(N2CCCCCCC2)ncc1C(C)NC(=O)C(C)C (configuration not stated),-4.0
COc1ccc(N=C2NC(=O)/C(=C/c3ccc(OCc4cccc(C(=O)O)c4)c(OC)c3)S2)cc1,7.0
O=C(NC1CCCC1)C1CCCN(C2CCN(c3nc4ccccc4o3)CC2)C1 (configuration not stated),0.4
CCOC(=O)c1c2c(n(Cc3ccccc3)c1C)C(=O)c1ccc(Br)cc1-2,1.7
O=C1NC(=O)C(=Cc2cc(Br)c(I)o2)C(=O)N1,79.7*
CC(=O)c1cccc(CN2CCN(Cc3ccc(C)o3)C(CCO)C2)c1 (configuration not stated),7.5
O=S(Cc1ccccc1Cl)c1nc(Cl)ns1 (configuration not stated),29.7*
Cc1ccc(C(=O)Nc2cccc(C(=O)O)c2)cc1S(=O)(=O)N1CCCC1,4.6
CSc1nc(-c2ccc(C)cc2)[nH]c(=O)c1C#N,7.2
CCN(CCN1CCCC1)C(=O)c1csc2nc(-c3ccc(F)cc3)cn12,2.1
CN(C)CC(C)(O)c1ccc2c(c1)CN(C(=O)c1ccc(-c3ccco3)cc1)CCO2 (configuration not stated),-6.1
O=C(O)c1ccc(-c2ccc(/C=C3\SC(=O)N(Cc4ccccc4)C3=O)o2)cc1Cl,93.1*
O=C1c2ccccc2COC12OCc1ccccc12 (configuration not stated),-7.8
CCOC(=O)c1sc(N2C(=O)C=CC2=O)c(C#N)c1C,71.8*
CC1=C(C#N)C(=O)N(CC(C)C)C(=O)/C1=C/c1ccc(-c2ccc(Cl)cc2)o1,-0.2
SMILES,ROC1-CUL1 inh
C=CCSc1nc(SCC=C)c2cnn(-c3ccccc3)c2n1,5.1
Oc1ccc(NCc2ccc(Br)cc2)cc1,75.8*
O=C(CSc1nnc2c(n1)-c1cccc3cccc-2c13)N1CCOCC1,8.3
CCN=C1CC=C(Br)C=C(C(=O)/C=C/c2ccc(N(C)C)cc2)C1=O,5.6
CN(C)/C=C1\C=C2C(=O)c3ccccc3N2C1=O,37.3*
COC(=O)C1CCCCN1Cc1nc(-c2ccc(C)cc2)oc1C (configuration not stated),4.0
O=C1c2ccccc2-c2ccc(-c3nc(-c4ccc(O)cc4)[nH]c3-c3ccccc3)cc21,1.5
COc1ccc(N2C(=O)/C(=C/c3cccn3C(C)(C)C)C(=O)NC2=S)cc1,15.7
O=C1C2C3c4ccccc4C(c4ccccc43)C2C(=O)N1c1cccc(C(F)(F)F)c1 (configuration not stated),-5.5
Nc1nc2c(ncn2S(=O)(=O)c2ccc(Cl)cc2)c(=O)[nH]1,3.5
N=C1C(=O)N(c2ccccc2)N=CC1N1CCCCC1 (configuration not stated),-2.4
Cc1cccc(NC(=O)CCn2nc(C)c3c(C)n(-c4ccccc4)nc3c2=O)c1C,-3.6
CC(C)C(=O)Nc1nc2ccccc2s1,1.1
Cc1cccc(CSc2nnc(C3CC3)n2C)c1,-9.2
Cc1ccccc1N=Cc1cc2c(cc1[N+](=O)[O-])OCO2,-0.8
CCOc1ccccc1CNc1ccc(N2CCOCC2)cc1,4.5
O=C1N(Cc2cccc(F)c2F)CCCC1(O)CNCC1CCCCC1 (configuration not stated),11.2
COCCn1c(C)cn2c3c(=O)[nH]c(=O)n(C)c3nc12,-6.9
CC(/C=C1\SC(=S)N(c2cccc(C(=O)O)c2)C1=O)=C\c1ccccc1,65.9*
Cc1ccc(C)c(NC(=O)CCn2nc(C)c3c(C)n(-c4ccccc4)nc3c2=O)c1,33.7*
CC(CC(=O)O)n1cc(C#N)c(=O)[nH]c1=O (configuration not stated),-9.2
CCCCCCCCCCCCCCCCCCN(C)c1ccc(/C=C/c2cc[n+](C)cc2)cc1,7.1
O=C(Cc1ccc(F)cc1)N1CCc2onc(-c3ccc4c(c3)OCO4)c2C1,10.2
Cc1c(N2C(=O)/C(=C/c3ccc(Cl)cc3Cl)SC2=S)c(=O)n(-c2ccccc2)n1C,-2.3
CCC(CC)C(=O)Nc1ccc(I)cc1,3.1
CN1C(=O)/C(=C/c2ccc3c(c2)OCO3)SC1=Nc1ccc(C(=O)O)cc1,11.7
COc1cc(/C=C2\C(=O)NN(c3ccccc3)C2=O)ccc1OCCCOc1ccccc1,5.0
